In all, about 5,500 compounds went through this assay and about 2,000 (36%) were called active. Another 18% or so got no clear call; they are omitted. Rule as the data show it: active = normalized growth mostly below about 0.91 (no sharp cut-off); inconclusive = no clear call, values can overlap the other calls; inactive = mostly above about 0.92. This is one part of the list.
Test: chemical genetic growth profiling, strain panel (AID 1159580);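 also: tested at 20 µM; growth read once vehicle control cultures reached saturation at 30 °C; 1 = growth at the plate median or of vehicle wells; lower values mean less growth of the strain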
Conditions: S. cerevisiae deletion strains, growth OD

Measured: normalized growth

CCn1cc(C(=O)O)c(=O)c2ccc(Cc3ccccc3)nc21
inactive: locus YAL013W, strain DEP1, hits give low values 1.03 | locus YAL040C, strain CLN3, hits give low values 1 | locus YCL061C, strain MRC1 (second series), hits give low values 1.01 | locus YDR363W, strain ESC2, hits give low values 1.01 | locus YER002W, strain NOP16, hits give low values 0.964 | locus YGR078C, strain PAC10, hits give low values 0.971 | locus YJR075W, strain HOC1, hits give low values 1.02 | locus YMR263W, strain SAP30, hits give low values 1 | locus YMR307W, strain GAS1, hits give low values 1 | locus YNL128W, strain TEP1, hits give low values 0.988 | locus YNL153C, strain GIM3, hits give low values 0.923 | locus YNL175C, strain NOP13, hits give low values 0.972 | locus YNL197C, strain WHI3, hits give low values 0.942 | locus YNL224C, strain SQS1, hits give low values 0.965 | locus YNL322C, strain KRE1, hits give low values 0.991 | locus YOR083W, strain WHI5 (second series), hits give low values 1.09 | locus YPL241C, strain CIN2, hits give low values 1.01

Source: PubChem BioAssay AID1159580 (chemical genetic matrix, 2015)
